# Hits are enriched below; roughly 5.8% of the tested compounds scored in any of these assays.
# Gal4-VP16 FLuc: VP16 counterscreen qHTS for inhibitors of ROR gamma transcriptional activity; Drosophila S2 Gal4-VP16 UAS-luciferase, luminescence, 20 h; Potency, µM (titrated, usually from 53.6 µM), inactives show top-dose activity, negative = inhibition, most hits filed as inhibitors; 310,000 compounds, 3.5% hits; AID 2546, 2010;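 also: Gal4-VP16 expression switched on by copper sulfate through the metallothionein promoter; potency is read from the fitted curve at half-maximal effect; % is scaled to controls: 0 for no effect and ±100 for the full control effect; nearly all actives have a fitted effect of over 50% in size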
# TRPV1 PAM: HTS Assay for Compounds that Act as Potentiators of the Vanilloid Receptor 1; potentiation, % at 8.33 µM; TRPV1-expressing cells, Fluo-8 calcium influx, capsaicin EC20 potentiation; 320,000 compounds, 0.02% hits; in the data active = potentiation above about 80%; inconclusive = between about 30% and that limit; also: 0% is about no effect
#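 Fluo-8 calcium influx in TRPV1-expressing cells, kinetic read (ex 480/em 520 nm). Compound added and read 3 min for agonist activity, followed by capsaicin at EC20 final and 2 min further read for enhancement.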
# RORg inh: qHTS for inhibitors of ROR gamma transcriptional activity; Nuclear receptor ROR-gamma (Mus musculus), P51450; Drosophila S2 Gal4-RORgamma UAS-luciferase reporter, 20 h; Potency, µM (top dose mostly 53.6 µM), without a hit: at the top dose activity change, negative = inhibition, most hits filed as inhibitors; 310,000 compounds, 5.4% hits; also: potency is read from the fitted curve at half-maximal effect; % is scaled to controls: 0 for no effect and ±100 for the full control effect; nearly all actives have a fitted effect of over 60% in size
# Target sequence (P51450 whole entry, looked up, the tested form may be a part): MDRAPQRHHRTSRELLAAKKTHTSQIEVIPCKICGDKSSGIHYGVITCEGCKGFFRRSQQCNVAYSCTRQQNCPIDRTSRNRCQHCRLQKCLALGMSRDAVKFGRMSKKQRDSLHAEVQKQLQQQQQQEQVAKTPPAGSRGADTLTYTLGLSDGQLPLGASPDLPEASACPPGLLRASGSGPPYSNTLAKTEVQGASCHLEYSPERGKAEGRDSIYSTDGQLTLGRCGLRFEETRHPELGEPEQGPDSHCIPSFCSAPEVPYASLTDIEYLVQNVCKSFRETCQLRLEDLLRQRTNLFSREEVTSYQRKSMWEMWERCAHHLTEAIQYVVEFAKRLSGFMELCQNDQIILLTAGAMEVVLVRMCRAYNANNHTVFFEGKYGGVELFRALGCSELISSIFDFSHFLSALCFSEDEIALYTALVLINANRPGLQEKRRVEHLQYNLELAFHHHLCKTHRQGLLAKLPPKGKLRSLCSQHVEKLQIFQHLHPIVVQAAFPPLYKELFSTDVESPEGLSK
#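 Read-out: Photinus luciferase luminescence; inhibitors lower reporter signal. Insect Schneider cells with Gal4-ROR gamma fusion under metallothionein promoter, UAS reporter; 700 uM final copper sulfate induction, 20 hr, ambient temperature.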
# uPA generation: qHTS for Inhibitors of Cell Surface uPA Generation; 330,000 compounds, 0.31% hits; cell surface uPA generation assay, qHTS; Potency, µM (series often up to 38.3 µM), for the others: top-dose activity change, negative = inhibition, hits mostly inhibitors; AID 540303, 2011; active = well fitted inhibition curve with a large enough effect; inconclusive = small, poorly fitted or top-dose-only effect; inactive = no such curve, though single readings can be large or run the other way; tested in mouse RAW 264.7 cells; also: potency is read from the fitted curve at half-maximal effect; % is scaled to controls: 0 for no effect and ±100 for the full control effect; nearly all actives have a fitted effect of over 55% in size
# TRPV1 agonist: HTS Assay for Compounds that Act as Agonists of the Vanilloid Receptor 1; Transient receptor potential cation channel subfamily V member 1 (Homo sapiens), Q8NER1; 320,000 compounds, 0.19% hits; TRPV1-expressing cells, Fluo-8 calcium influx, agonist mode; activation, % at 8.33 µM; in the data active = activation above about 80%; inconclusive = between about 30% and that limit; also: 0% is about no effect
#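 Fluo-8 calcium influx in TRPV1-expressing cells, kinetic read (ex 480/em 520 nm). Compound added and read 3 min for agonist activity, followed by capsaicin at EC20 final and 2 min further read for enhancement.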
# Active calls of the source: *; u = inconclusive; x = no result given; [ ] = dose if it differs, or a comment. Unless noted, calls follow the shape of the dose curve; as a rule, active = well fitted curve in the direction sought with a large enough effect; inconclusive = small, poorly fitted or top-dose-only effect, or another doubt; inactive = no such curve, though single readings can be large; an effect the other way counts as inactive or inconclusive.
SMILES,Gal4-VP16 FLuc,TRPV1 PAM,RORg inh,uPA generation,TRPV1 agonist
COc1ccc(/C=N/NC(=O)CCC(=O)Nc2ccccc2)cc1OC,1%,3,-18%,-8%,-2
C=CCc1ccccc1OCC(O)CN1CCN(CCN2C(=O)c3cccc4cccc(c34)C2=O)CC1 (configuration not stated),11µM*,5,-97%,-6%,-5
CC(=O)Nc1ccc(-c2cc(NC(C)=O)n(-c3ccccc3)n2)cc1,-1%,3,6%,-7%,-5
O=C(Nc1ccccn1)C(F)(F)C(F)(F)C(F)(F)C(F)(F)C(=O)Nc1ccccn1,-1%,2,-2%,3%,-1
Cc1cccc(N2C(=O)C3CC3C2=O)c1 (configuration not stated),-3%,8,21%,8%,3
CCC1=NN(C(=O)c2ccccc2Br)C(O)(c2ccc(Br)cc2)C1 (configuration not stated),u,-7,8.9µM*,-10%,5
O=C(N/N=C1\CC2CC=CC12)c1ccc(COc2ccccc2)cc1 (configuration not stated),5µM*,-15,5µM*,4%,12
Cn1c(=O)n(Cc2ccccc2)c2ccccc21,14%,4,-3%,10%,2
O=C(N/N=C\c1cccc([N+](=O)[O-])c1O)C1COc2ccccc2O1 (configuration not stated),2µM*,26,1.8µM*,-12%,1
CCc1nc2ccccc2n1CC1CC1(Cl)Cl (configuration not stated),-2%[10 µM],-2,7.1µM*,-4%,10
O=C1c2ccccc2C(=O)N1OS(=O)(=O)c1ccc(F)cc1,u,-4,u,12%,-1
C/C=C(\C)[C@H](O)C[Si](C)(C)c1ccccc1,-1%,x,-15%,x,x
COc1ccc(C(=O)N2CCN(c3ccc([N+](=O)[O-])c(NCCc4ccc(OC)c(OC)c4)c3)CC2)cc1,4µM*,2,u,0%,1
Nc1ccc2nc[nH]c2c1,u,4,-36%,0%,-5
CN1/C(=C\C(=S)NC(=O)c2ccc([N+](=O)[O-])cc2)C(C)(C)c2ccccc21,4µM*,2,3.5µM*,3%,-1
COc1ccccc1Cn1c(=S)[nH]c2cc(C(=O)NCC3CCCO3)ccc2c1=O (configuration not stated),u,-11,13µM*,-3%,-2
Cc1cc(SCC#N)n2nc(C)c(-c3ccc(Cl)cc3)c2n1,u,0,16µM*,x,-2
COc1ccc(/C=N\NC(=O)c2ccccc2)cc1COc1ccc(F)cc1,11µM*,-11,18µM*,u,u
CCOC(=O)C1CCN(C(=S)Nc2ccc(CC)cc2)CC1,u,-31,11µM*,-2%,u
CCC(=O)O[C@@]1(C(=O)CCl)C(C)CC2C3CCC4=CC(=O)C=C[C@@]4(C)[C@]3(F)C(O)C[C@]21C (some centres not stated),-18%,x,u,x,x
COc1ccc(CN(C(=O)c2snc(C(N)=O)c2N)C(C)C(=O)NCc2ccc(F)cc2)cc1 (configuration not stated),0%,3,8%,0%,0
Cc1ccccc1N1CCN(c2ccc(NC(=O)C3CCCCC3C(=O)O)cc2)CC1 (configuration not stated),2%,16,u,0%,-3
CC(C)N(C(=O)[C@H]1CC(CC(=O)NCCc2ccccn2)C(=O)N2CCc3c([nH]c4ccccc34)[C@]12C)C(C)C (some centres not stated),x,x,x,11%,x
O=C(Cc1csc(NC(=O)c2ccc(F)cc2)n1)NO,6%,27,-26%,-10%,-1
COCCNC(=S)NC12CC3CC(CC(C3)C1)C2,4.5µM*,8,3.5µM*,5%,8
O=C1CCCC=C1[C@H](O)CCCCBr,12%[10 µM],x,-4%[10 µM],x,x
O=C(CC(Nc1ccc(Cl)cc1)C(=O)O)c1ccccc1 (configuration not stated),5µM*,u,5µM*,-10%,0
COc1ccc(OCCCn2cc(/C=C3/C(=N)N4C=C(C)SC4=NC3=O)c3ccccc32)cc1,1.6µM*,21,0.79µM*,3%,-2
